Among the data in publication PMC7862700, “An all-to-all approach to the identification of sequence-specific readers for epigenetic DNA modifications on cytosine” are binding signal values, retold here.

Holding throughout (assay): DAPPL (digital affinity profiling via proximity ligation, sequencing); 10 mM Tris-HCl pH 7.5, 50 mM NaCl, 1 mM DTT, 4% glycerol, room temperature, 30 min; GST-TFs on glutathione beads, 16-mer random dsDNA library, 0.1% formaldehyde crosslink after washing; high values mean tight binding
One assay addresses T1, FEV (Homo sapiens, UniProt Q99581 1-238).
T1 sequence: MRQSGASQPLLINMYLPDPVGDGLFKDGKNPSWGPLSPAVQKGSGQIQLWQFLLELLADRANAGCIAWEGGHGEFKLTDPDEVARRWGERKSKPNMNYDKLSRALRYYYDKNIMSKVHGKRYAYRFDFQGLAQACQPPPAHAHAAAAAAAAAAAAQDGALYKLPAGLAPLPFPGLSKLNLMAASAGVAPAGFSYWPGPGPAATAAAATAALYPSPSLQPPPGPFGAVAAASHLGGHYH
The settings on record: protein: recombinant; tags: N-terminal GST; dsDNA, one strand shown. An outline of the steps:
(§1)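 In yeast, human transcription factors were expressed with a GST fusion, then pulled down on glutathione beads and given DNA barcodes. Pooled with a tag-only sample, they were exposed to 200 nmole of a 16-mer random double-stranded DNA library (Tris/NaCl/DTT/glycerol buffer, room temperature, 30 min), washed, crosslinked with 0.1% formaldehyde, proximity-ligated using BsaI/T4 ligase for 1 h at 37 °C, PCR-amplified and read on an Illumina NextSeq500. Each hexamer's frequency of reads for a factor, divided by the matching frequency for the tag-only sample, gives the binding signal.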

Another assay addresses ETV5 (Homo sapiens, UniProt P41161 1-510). The conditions noted are these: protein: recombinant; tags: N-terminal GST; dsDNA, one strand shown. An outline of the steps: as §1
The target in the next assay is HSF1 (Homo sapiens, UniProt Q00613 1-529). The settings on record: protein: recombinant; tags: N-terminal GST; chain copies: 3; dsDNA, one strand shown. An outline of the steps:
as §1

The target in another assay is T2, SPIC (Homo sapiens, UniProt Q8N5J4 1-248).
T2 sequence: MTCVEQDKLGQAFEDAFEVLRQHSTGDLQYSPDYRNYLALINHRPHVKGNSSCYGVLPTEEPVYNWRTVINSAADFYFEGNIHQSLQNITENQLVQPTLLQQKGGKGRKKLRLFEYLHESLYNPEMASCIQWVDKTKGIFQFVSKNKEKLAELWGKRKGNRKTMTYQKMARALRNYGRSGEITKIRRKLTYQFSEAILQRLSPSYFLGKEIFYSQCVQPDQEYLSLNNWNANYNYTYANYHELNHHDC
The conditions noted are these: protein: recombinant; tags: N-terminal GST; dsDNA, one strand shown. The essentials:
as §1

The target in a further assay is ELF4 (Homo sapiens, UniProt Q99607 1-663). The settings on record: protein: recombinant; tags: N-terminal GST; dsDNA, one strand shown. The essentials:
as §1

In the next assay the target is T3, ELK4 (Homo sapiens, UniProt P28324-2 1-405).
T3 sequence: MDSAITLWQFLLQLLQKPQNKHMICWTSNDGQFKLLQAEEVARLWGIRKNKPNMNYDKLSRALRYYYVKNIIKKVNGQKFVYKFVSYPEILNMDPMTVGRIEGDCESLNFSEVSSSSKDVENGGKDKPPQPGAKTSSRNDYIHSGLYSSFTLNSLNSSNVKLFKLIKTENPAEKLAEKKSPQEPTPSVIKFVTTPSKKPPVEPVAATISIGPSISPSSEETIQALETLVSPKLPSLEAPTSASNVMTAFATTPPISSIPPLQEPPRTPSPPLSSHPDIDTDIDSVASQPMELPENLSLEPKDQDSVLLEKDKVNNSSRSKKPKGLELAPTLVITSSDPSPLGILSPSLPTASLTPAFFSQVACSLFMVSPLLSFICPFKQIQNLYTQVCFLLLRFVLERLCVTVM
The conditions noted are these: protein: recombinant; tags: N-terminal GST; dsDNA, one strand shown. An outline of the steps: as §1

The target in the next assay is T4, ETV2 (Homo sapiens, UniProt O00321 1-342).
T4 sequence: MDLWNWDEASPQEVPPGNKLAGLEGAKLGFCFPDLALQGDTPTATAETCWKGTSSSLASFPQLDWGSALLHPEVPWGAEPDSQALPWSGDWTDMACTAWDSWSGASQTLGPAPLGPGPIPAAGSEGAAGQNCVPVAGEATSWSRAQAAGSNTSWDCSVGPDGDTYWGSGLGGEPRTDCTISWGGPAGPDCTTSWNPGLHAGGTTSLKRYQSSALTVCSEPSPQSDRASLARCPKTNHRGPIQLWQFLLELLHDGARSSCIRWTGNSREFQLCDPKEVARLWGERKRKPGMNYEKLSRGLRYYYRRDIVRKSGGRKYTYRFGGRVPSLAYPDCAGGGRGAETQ
The conditions noted are these: protein: recombinant; tags: N-terminal GST; dsDNA, one strand shown. An outline of the steps:
as §1

Another assay concerns the target T5, ELF3 (Homo sapiens, UniProt P78545 1-371).
T5 sequence: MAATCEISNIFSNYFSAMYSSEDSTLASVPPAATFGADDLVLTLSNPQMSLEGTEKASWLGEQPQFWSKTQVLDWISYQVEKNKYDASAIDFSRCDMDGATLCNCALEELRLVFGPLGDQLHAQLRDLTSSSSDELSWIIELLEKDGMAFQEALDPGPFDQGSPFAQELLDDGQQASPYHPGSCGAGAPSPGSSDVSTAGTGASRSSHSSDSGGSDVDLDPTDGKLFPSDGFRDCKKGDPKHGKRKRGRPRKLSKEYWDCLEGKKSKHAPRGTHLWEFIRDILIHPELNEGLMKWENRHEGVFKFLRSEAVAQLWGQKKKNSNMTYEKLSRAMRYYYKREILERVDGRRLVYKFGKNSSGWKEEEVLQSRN
The settings on record: protein: recombinant; tags: N-terminal GST; dsDNA, one strand shown. The essentials: as §1

For another assay, the target named is CRX (Homo sapiens, UniProt O43186 1-299). The conditions noted are these: protein: recombinant; tags: N-terminal GST; dsDNA, one strand shown. The essentials:
as §1

The target of the next assay is ETV1 (Homo sapiens, UniProt P50549 1-477). The conditions noted are these: protein: recombinant; tags: N-terminal GST; dsDNA, one strand shown. The essentials: as §1
ETV1, sequence (P50549 whole entry): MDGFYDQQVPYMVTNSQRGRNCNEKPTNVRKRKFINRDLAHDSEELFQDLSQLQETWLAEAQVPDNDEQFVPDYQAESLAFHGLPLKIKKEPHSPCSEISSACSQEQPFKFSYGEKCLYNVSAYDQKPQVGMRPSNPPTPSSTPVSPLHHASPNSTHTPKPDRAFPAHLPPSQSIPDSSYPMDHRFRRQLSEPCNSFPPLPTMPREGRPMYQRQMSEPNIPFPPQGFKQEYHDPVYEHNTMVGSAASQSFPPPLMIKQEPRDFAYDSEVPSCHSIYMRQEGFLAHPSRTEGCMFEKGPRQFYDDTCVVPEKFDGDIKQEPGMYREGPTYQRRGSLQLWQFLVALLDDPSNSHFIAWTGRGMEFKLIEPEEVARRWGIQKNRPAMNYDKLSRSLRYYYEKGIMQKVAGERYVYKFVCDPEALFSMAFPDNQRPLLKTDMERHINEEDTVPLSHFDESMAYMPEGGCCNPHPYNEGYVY
Another assay addresses T6, ERF (Homo sapiens, UniProt P50548 1-548).
T6 sequence: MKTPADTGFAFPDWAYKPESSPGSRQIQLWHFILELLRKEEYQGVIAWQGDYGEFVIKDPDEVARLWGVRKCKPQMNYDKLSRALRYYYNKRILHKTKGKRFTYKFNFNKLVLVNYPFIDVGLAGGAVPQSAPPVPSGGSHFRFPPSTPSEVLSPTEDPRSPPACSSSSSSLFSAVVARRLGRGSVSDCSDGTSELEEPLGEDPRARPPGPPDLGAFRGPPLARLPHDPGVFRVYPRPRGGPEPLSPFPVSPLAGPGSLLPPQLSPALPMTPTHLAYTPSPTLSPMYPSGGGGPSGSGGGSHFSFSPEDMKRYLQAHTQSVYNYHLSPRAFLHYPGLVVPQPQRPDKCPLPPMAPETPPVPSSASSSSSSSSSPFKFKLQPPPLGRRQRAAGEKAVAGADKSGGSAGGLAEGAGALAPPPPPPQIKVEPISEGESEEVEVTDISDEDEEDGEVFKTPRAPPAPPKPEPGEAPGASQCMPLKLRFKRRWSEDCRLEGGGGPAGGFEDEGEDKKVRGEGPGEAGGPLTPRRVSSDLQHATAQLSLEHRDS
The settings on record: protein: recombinant; tags: N-terminal GST; dsDNA, one strand shown. The essentials: as §1

The target in a further assay is T7, ETV3L (Homo sapiens, UniProt Q6ZN32 1-361).
T7 sequence: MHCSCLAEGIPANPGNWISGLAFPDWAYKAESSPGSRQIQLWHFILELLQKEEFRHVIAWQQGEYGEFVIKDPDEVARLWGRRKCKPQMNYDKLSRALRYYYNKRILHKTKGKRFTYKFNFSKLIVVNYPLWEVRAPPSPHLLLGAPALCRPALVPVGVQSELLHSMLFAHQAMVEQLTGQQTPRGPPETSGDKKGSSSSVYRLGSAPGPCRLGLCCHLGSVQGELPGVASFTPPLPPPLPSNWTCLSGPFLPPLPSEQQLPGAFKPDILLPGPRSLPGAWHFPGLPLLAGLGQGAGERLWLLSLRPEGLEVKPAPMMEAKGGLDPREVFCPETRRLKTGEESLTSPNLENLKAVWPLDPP
The settings on record: protein: recombinant; tags: N-terminal GST; dsDNA, one strand shown. An outline of the steps:
as §1

A further assay deals with T8, ETS2 (Homo sapiens, UniProt P15036 1-469).
T8 sequence: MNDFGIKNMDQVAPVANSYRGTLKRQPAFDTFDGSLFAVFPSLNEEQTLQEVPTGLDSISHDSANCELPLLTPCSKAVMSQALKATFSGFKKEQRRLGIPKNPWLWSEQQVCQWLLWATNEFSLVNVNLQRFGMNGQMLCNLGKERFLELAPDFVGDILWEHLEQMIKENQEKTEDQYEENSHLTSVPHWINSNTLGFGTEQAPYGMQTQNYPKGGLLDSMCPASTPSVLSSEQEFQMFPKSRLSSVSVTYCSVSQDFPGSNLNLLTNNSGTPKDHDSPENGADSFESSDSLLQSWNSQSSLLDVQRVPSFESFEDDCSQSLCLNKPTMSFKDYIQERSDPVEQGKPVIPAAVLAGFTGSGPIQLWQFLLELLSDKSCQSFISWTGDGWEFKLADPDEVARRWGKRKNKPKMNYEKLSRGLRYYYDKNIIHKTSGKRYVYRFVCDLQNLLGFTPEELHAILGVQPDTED
The settings on record: protein: recombinant; tags: N-terminal GST; dsDNA, one strand shown. An outline of the steps: as §1

A further assay addresses T9, SPDEF (Homo sapiens, UniProt O95238 1-335).
T9 sequence: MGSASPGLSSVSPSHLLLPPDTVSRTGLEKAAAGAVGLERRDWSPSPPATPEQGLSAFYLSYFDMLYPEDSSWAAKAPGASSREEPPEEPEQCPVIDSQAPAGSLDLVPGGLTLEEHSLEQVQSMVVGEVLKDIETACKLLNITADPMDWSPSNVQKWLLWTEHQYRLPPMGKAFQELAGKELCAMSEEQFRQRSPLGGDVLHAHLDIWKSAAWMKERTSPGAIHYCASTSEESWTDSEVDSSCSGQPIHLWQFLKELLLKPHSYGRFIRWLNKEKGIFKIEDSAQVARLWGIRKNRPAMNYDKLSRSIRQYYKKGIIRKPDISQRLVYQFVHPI
The conditions noted are these: protein: recombinant; tags: N-terminal GST; dsDNA, one strand shown. An outline of the steps: as §1

In a further assay the target is T10, ETV7 (Homo sapiens, UniProt Q9Y603 1-341).
T10 sequence: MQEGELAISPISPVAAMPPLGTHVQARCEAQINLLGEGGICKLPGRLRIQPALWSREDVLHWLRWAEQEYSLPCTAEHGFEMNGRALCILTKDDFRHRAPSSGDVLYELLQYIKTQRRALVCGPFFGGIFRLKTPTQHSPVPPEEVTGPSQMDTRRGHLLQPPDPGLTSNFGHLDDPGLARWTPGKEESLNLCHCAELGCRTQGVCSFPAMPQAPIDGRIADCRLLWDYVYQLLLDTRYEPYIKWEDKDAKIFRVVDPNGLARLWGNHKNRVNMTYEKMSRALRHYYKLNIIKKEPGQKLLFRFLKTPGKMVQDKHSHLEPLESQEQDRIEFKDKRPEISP
The conditions noted are these: protein: recombinant; tags: N-terminal GST; dsDNA, one strand shown. An outline of the steps:
as §1

The target of another assay is T11, ELF5 (Homo sapiens, UniProt Q9UKW6-2 1-255).
T11 sequence: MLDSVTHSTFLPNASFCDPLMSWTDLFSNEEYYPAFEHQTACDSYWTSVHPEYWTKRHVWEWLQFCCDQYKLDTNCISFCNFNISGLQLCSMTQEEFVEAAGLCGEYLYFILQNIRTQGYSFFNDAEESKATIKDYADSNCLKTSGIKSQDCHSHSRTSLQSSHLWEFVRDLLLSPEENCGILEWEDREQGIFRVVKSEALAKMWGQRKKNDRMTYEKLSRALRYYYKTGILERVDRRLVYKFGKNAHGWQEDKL
The conditions noted are these: protein: recombinant; tags: N-terminal GST; dsDNA, one strand shown. The essentials: as §1

The target in another assay is T12, ETV3 (Homo sapiens, UniProt P41162-2 1-143).
T12 sequence: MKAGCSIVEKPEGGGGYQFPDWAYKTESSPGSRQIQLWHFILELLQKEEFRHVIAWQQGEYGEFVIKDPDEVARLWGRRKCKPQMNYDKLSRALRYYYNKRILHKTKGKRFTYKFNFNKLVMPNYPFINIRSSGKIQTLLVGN
The conditions noted are these: protein: recombinant; tags: N-terminal GST; dsDNA, one strand shown. The essentials:
as §1

The target in a further assay is ETV6 (Homo sapiens, UniProt P41212 1-452). The conditions noted are these: protein: recombinant; tags: N-terminal GST; dsDNA, one strand shown. The essentials:
as §1

HSF1, sequence (Q00613 whole entry): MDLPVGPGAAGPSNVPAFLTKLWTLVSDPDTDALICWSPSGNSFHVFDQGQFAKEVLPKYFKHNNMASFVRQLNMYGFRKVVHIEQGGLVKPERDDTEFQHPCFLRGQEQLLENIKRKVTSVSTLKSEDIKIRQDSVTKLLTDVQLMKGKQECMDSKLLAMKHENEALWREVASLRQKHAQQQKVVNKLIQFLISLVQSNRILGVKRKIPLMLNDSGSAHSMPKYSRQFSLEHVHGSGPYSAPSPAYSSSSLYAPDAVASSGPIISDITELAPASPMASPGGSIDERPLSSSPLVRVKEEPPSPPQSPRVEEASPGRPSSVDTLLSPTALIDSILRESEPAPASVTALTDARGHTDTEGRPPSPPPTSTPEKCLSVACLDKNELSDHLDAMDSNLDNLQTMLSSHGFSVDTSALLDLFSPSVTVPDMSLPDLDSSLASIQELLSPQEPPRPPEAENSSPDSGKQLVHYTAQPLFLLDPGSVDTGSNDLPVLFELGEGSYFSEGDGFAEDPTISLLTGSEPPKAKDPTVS
CRX, sequence (O43186 whole entry): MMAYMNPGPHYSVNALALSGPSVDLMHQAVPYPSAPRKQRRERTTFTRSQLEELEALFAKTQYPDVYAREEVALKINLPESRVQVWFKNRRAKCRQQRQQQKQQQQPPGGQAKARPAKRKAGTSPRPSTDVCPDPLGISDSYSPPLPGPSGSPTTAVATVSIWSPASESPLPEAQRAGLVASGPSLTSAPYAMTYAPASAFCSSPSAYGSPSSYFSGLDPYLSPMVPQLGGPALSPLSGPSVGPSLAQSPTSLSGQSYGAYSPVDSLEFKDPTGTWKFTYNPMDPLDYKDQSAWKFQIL
ELF4, sequence (Q99607 whole entry): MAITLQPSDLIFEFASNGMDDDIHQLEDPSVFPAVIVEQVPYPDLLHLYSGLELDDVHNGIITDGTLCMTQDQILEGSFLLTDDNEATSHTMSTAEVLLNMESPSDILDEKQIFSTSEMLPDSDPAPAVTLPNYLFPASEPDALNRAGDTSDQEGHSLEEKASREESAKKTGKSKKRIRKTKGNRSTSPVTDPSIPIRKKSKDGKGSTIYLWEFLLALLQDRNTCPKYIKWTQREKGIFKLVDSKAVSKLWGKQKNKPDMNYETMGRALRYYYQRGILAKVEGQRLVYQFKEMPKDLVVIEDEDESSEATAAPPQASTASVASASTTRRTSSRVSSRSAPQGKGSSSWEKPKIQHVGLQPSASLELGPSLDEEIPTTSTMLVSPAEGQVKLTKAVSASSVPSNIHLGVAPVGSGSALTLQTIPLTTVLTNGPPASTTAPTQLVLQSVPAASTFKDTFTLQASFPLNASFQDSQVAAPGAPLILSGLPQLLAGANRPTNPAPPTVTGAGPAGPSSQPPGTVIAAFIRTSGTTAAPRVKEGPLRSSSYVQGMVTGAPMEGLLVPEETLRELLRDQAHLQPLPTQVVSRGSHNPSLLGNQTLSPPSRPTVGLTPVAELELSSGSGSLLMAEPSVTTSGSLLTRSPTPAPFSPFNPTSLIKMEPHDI
ETV5, sequence (P41161 whole entry): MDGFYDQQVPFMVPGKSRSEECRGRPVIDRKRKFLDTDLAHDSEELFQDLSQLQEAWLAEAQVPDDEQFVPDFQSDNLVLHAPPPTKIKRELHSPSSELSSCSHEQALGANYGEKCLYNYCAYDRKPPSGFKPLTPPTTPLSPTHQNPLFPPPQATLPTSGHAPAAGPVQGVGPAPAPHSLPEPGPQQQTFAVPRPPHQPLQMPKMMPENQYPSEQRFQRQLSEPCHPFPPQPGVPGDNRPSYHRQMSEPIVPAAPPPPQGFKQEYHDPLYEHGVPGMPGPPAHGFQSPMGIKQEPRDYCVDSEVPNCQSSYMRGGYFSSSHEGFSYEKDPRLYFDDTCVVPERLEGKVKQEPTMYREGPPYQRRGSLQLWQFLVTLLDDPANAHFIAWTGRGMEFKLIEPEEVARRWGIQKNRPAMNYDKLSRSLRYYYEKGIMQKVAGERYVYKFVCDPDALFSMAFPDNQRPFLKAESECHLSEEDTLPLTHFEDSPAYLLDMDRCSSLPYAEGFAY
ETV6, sequence (P41212 whole entry): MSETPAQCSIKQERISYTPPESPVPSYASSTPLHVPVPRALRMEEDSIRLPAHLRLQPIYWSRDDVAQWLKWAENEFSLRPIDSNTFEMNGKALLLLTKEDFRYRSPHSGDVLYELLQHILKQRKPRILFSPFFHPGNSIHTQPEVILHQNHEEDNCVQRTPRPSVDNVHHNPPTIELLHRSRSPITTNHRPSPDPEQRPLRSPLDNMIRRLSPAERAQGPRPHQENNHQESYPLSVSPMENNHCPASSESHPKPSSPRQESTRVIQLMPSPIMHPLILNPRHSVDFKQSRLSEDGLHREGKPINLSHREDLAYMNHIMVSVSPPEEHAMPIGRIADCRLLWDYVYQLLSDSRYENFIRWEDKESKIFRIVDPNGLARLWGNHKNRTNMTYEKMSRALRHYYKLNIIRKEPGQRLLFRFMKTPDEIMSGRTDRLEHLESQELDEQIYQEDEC

Take ACTGCT: the binding signal with FEV is 1.48 fold enrichment (6-mer frequency, TF over GST control); with ETV5 it was 1.41 fold enrichment (6-mer frequency, TF over GST control); in the assay with HSF1, 1.19 fold enrichment (6-mer frequency, TF over GST control); in the assay with SPIC, 1.56 fold enrichment (6-mer frequency, TF over GST control); in the assay with ELF4, 1.3 fold enrichment (6-mer frequency, TF over GST control); in the assay with ELK4 it was 1.54 fold enrichment (6-mer frequency, TF over GST control). For the same sequence, the binding signal in the assay with ETV2 is 1.26 fold enrichment (6-mer frequency, TF over GST control); with ELF3 it was 1.32 fold enrichment (6-mer frequency, TF over GST control); with CRX, 1.21 fold enrichment (6-mer frequency, TF over GST control); in the assay with ETV1 it was 1.33 fold enrichment (6-mer frequency, TF over GST control); with ERF it was 1.27 fold enrichment (6-mer frequency, TF over GST control); in the assay with ETV3L, 1.41 fold enrichment (6-mer frequency, TF over GST control). For the same sequence, the binding signal with ETS2 was 1.38 fold enrichment (6-mer frequency, TF over GST control); with SPDEF, 1.26 fold enrichment (6-mer frequency, TF over GST control); with ETV7, 1.4 fold enrichment (6-mer frequency, TF over GST control); in the assay with ELF5 it was 1.33 fold enrichment (6-mer frequency, TF over GST control); in the assay with ETV3, 1.42 fold enrichment (6-mer frequency, TF over GST control); with ETV6, 1.33 fold enrichment (6-mer frequency, TF over GST control).
